The values below come from PubChem BioAssay (NCI).

Molecules are shown by their SMILES. Compounds without any hit were thinned out: in the full panel of roughly 83,000, 20% have a hit.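 96-well plates, one dose, 48 hours. Percent growth reported; active if below 10.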 Active and inactive are the calls of the source.

The experiment concerns HL-60(TB) leukemia. Put plainly: NCI-60 one-dose screen, 48 h (100 = growth as untreated, 0 = no growth, -100 = all killed). The note with it: 10 µM unless noted.
Turning to `O=C1/C(=C/c2ccc(Cl)cc2)CN(C(=O)C(Cl)Cl)C/C1=C\c1ccc(Cl)cc1`, the growth was -19.3% (active).

Turning to `COc1ccc(/C=C2\SC(=Nc3ccccc3)NC2=O)cc1`, the growth was -70.8% (active).

Turning to `CCOc1ccc(C(C)=O)cc1NC(=O)c1cccc(-c2nnn(CC)n2)c1`, the growth was 7.31% (active).
